As a reminder, the AC50 is the concentration giving half of the maximal activity seen.

Read-out in experiment [1]: Cyclin D2 (CCND2), CCND2 (gene 894)
Description: LTEA_HepaRG_CCND2: Life Technologies and Expression Analysis (LTEA) Assay for Cyclin D2 (CCND2) using HepaRG (AID 2283449).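 Further: CCND2 transcript measured by TaqMan qRT-PCR and normalised to three housekeeping genes.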 The following applies: mRNA level, 48 h; actives raise or lower the signal. The method, boiled down: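 Chemicals in 0.5% DMSO, eight half-log concentrations from 100 uM top, were applied in duplicate for 48 h to human HepaRG cells in serum-free induction medium. CCND2 mRNA by TaqMan qRT-PCR, normalised to ACTB/GAPDH/POLR2A; bidirectional fit versus DMSO.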

Read-out in experiment [2]: Cyclin Dependent Kinase Inhibitor 1A (CDKN1A), CDKN1A (gene 1026)
Kind of experiment: LTEA_HepaRG_CDKN1A: Life Technologies and Expression Analysis (LTEA) Assay for Cyclin Dependent Kinase Inhibitor 1A (CDKN1A) using HepaRG (AID 2283450). The following applies: mRNA level, 48 h; actives raise or lower the signal. The gist of the method:
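Gain or loss of CDKN1A transcript is scored by bidirectional fitting against 0.5% DMSO vehicle. Human HepaRG cultures receive chemicals for 48 h across an 8-point series peaking at 100 uM; expression comes from qRT-PCR.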

Read-out in experiment [3]: catalase (CAT), CAT (gene 847)
Kind of experiment: LTEA_HepaRG_CAT: Life Technologies and Expression Analysis (LTEA) Assay for catalase (CAT) using HepaRG (AID 2283452). Particulars: mRNA level, 48 h; actives raise or lower the signal. The gist of the method:
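HepaRG cells in serum-free induction medium, 0.5% DMSO vehicle, exposed 48 h in duplicate over 8 half-log concentrations from 100 uM. CAT mRNA measured by qRT-PCR, normalized to ACTB, GAPDH, POLR2A; bidirectional fit versus DMSO.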

Read-out in experiment [4]: flavin-containing dimethylaniline monooxygenases 3 (FMO3), FMO3 (gene 2328)
Kind of experiment: LTEA_HepaRG_FMO3: Life Technologies and Expression Analysis (LTEA) Assay for flavin-containing dimethylaniline monooxygenases 3 (FMO3) using HepaRG (AID 2283453). The following applies: mRNA level, 48 h; actives raise or lower the signal. The method, boiled down:
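Differentiated HepaRG cells in serum-free induction medium, exposed 48 h in duplicate to 8 half-log concentrations up to 100 uM in 0.5% DMSO. FMO3 mRNA by qRT-PCR, normalized to ACTB, GAPDH, POLR2A; bidirectional fit vs DMSO.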

Read-out in experiment [5]: Cytochrome P450 (CYP1A1), CYP1A1 (gene 1543)
Description: LTEA_HepaRG_CYP1A1: Life Technologies and Expression Analysis (LTEA) Assay for Cytochrome P450 (CYP1A1) using HepaRG (AID 2283454). The following applies: mRNA level, 48 h; actives raise or lower the signal. The gist of the method: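 Using HepaRG cultures with 0.5% DMSO as vehicle, eight-concentration exposures (max 100 uM) lasted 48 h. Transcript levels were measured by TaqMan qRT-PCR and normalized to ACTB, GAPDH and POLR2A.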

Read-out in experiment [6]: CFLAR gene, CFLAR (gene 8837)
Kind of experiment: LTEA_HepaRG_CFLAR: Life Technologies and Expression Analysis (LTEA) Assay for CFLAR gene using HepaRG (AID 2283455). Particulars: mRNA level, 48 h; actives raise or lower the signal. The gist of the method: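 Differentiated HepaRG cells in serum-free induction medium were exposed 48 h in duplicate to eight half-log concentrations up to 100 uM in 0.5% DMSO; mRNA measured by TaqMan qRT-PCR, normalized to ACTB, GAPDH, POLR2A; bidirectional fitting versus DMSO.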

Read-out in experiment [7]: Forkhead box O1 (FOXO1), FOXO1 (gene 2308)
Description: LTEA_HepaRG_FOXO1: Life Technologies and Expression Analysis (LTEA) Assay for Forkhead box O1 (FOXO1) using HepaRG (AID 2283456). Particulars: mRNA level, 48 h; actives raise or lower the signal. The method, boiled down:
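Differentiated HepaRG cells, in serum-free induction medium with 0.5% DMSO, exposed 48 h in duplicate to 8-point half-log series from 100 uM. FOXO1 mRNA measured by TaqMan qRT-PCR, normalized to ACTB, GAPDH, POLR2A; bidirectional fit versus DMSO.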

Read-out in experiment [8]: growth arrest and DNA damage 45 (GADD45A), GADD45A (gene 1647)
Kind of experiment: LTEA_HepaRG_GADD45A: Life Technologies and Expression Analysis (LTEA) Assay for growth arrest and DNA damage 45 (GADD45A) using HepaRG (AID 2283458). The following applies: mRNA level, 48 h; actives raise or lower the signal. The method, boiled down:
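Cells plated and cultured 48 h, switched to serum-free induction medium, then dosed for 48 h (100 uM top, half-log dilutions, 0.5% DMSO). RNA was isolated and transcript measured by Fluidigm qRT-PCR.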

Read-out in experiment [9]: Forkhead box O3 (FOXO3), FOXO3 (gene 2309)
Kind of experiment: LTEA_HepaRG_FOXO3: Life Technologies and Expression Analysis (LTEA) Assay for Forkhead box O3 (FOXO3) using HepaRG (AID 2283459). The following applies: mRNA level, 48 h; actives raise or lower the signal. The method, boiled down: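 Differentiated human HepaRG cells, 48 h post-plating, exposed in duplicate for 48 h in serum-free induction medium; 8-point half-log series from 100 uM in 0.5% DMSO. FOXO3 mRNA by TaqMan qRT-PCR, normalized to ACTB/GAPDH/POLR2A; bidirectional fit versus DMSO.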

Read-out in experiment [10]: ABC Transporter (ABCB1), ABCB1 (gene 5243)
Kind of experiment: LTEA_HepaRG_ABCB1: Life Technologies and Expression Analysis (LTEA) Assay for ABC Transporter (ABCB1) using HepaRG (AID 2283460). Particulars: mRNA level, 48 h; actives raise or lower the signal. The gist of the method:
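HepaRG cells exposed in duplicate for 48 h in serum-free induction medium to eight half-log concentrations up to 100 uM in 0.5% DMSO. ABCB1 mRNA quantified by qRT-PCR, normalised to ACTB, GAPDH and POLR2A; fitted bidirectionally versus DMSO.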

Read-out in experiment [11]: growth arrest and DNA damage 45 (GADD45B), GADD45B (gene 4616)
Kind of experiment: LTEA_HepaRG_GADD45B: Life Technologies and Expression Analysis (LTEA) Assay for growth arrest and DNA damage 45 (GADD45B) using HepaRG (AID 2283461). The following applies: mRNA level, 48 h; actives raise or lower the signal. The gist of the method:
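Human HepaRG monolayers receive chemicals for 48 h at eight half-log concentrations, highest 100 uM, in 0.5% DMSO. Expression is measured by TaqMan qRT-PCR and normalized to ACTB, GAPDH and POLR2A.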

Read-out in experiment [12]: ABC Transporter (ABCC3), ABCC3 (gene 8714)
Kind of experiment: LTEA_HepaRG_ABCC3: Life Technologies and Expression Analysis (LTEA) Assay for ABC Transporter (ABCC3) using HepaRG (AID 2283462). Particulars: mRNA level, 48 h; actives raise or lower the signal. The method, boiled down: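 Transcriptional change of ABCC3 in HepaRG after 48 h treatment, determined by qRT-PCR normalized to endogenous controls. Concentrations spanned eight half-log steps to 100 uM in 0.5% DMSO.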

Read-out in experiment [13]: ABC Transporter (ABCB11), ABCB11 (gene 8647)
Kind of experiment: LTEA_HepaRG_ABCB11: Life Technologies and Expression Analysis (LTEA) Assay for ABC Transporter (ABCB11) using HepaRG (AID 2283463). Particulars: mRNA level, 48 h; actives raise or lower the signal. The method, boiled down: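 Differentiated human HepaRG cells in serum-free induction medium, dosed in duplicate for 48 h. Eight-point half-log series from 100 uM in 0.5% DMSO; ABCB11 mRNA by qRT-PCR, normalized to ACTB, GAPDH, POLR2A, fitted bidirectionally versus DMSO.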

Read-out in experiment [14]: ABC Transporter (ABCC2), ABCC2 (gene 1244)
Kind of experiment: LTEA_HepaRG_ABCC2: Life Technologies and Expression Analysis (LTEA) Assay for ABC Transporter (ABCC2) using HepaRG (AID 2283464). Particulars: mRNA level, 48 h; actives raise or lower the signal. The gist of the method:
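After plating and 48 h culture, HepaRG medium is replaced with serum-free induction medium and chemicals are added (8 concentrations, max 100 uM, 0.5% DMSO) for 48 h. Total RNA then undergoes qRT-PCR for ABCC2 with housekeeping normalization.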

Read-out in experiment [15]: Broad substrate specificity ATP-binding cassette transporter ABCG2 (Homo sapiens) (UniProt Q9UNQ0)
Kind of experiment: LTEA_HepaRG_ABCG2: Life Technologies and Expression Analysis (LTEA) Assay for ABC Transporter (ABCG2) using HepaRG (AID 2283465). Particulars: mRNA level, 48 h; actives raise or lower the signal. The gist of the method: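 Differentiated HepaRG cells were exposed for 48 h in serum-free induction medium to 8 half-log concentrations, top 100 uM, in 0.5% DMSO. ABCG2 mRNA was measured by qRT-PCR, normalized to ACTB, GAPDH and POLR2A, with bidirectional fitting versus DMSO.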

Read-out in experiment [16]: ATP-citrate lyase (ACLY), ACLY (gene 47)
Description: LTEA_HepaRG_ACLY: Life Technologies and Expression Analysis (LTEA) Assay for ATP-citrate lyase (ACLY) using HepaRG (AID 2283466). Particulars: mRNA level, 48 h; actives raise or lower the signal. The gist of the method:
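Differentiated HepaRG cells exposed 48 h in serum-free induction medium to eight half-log concentrations up to 100 uM in 0.5% DMSO, duplicates. Transcript measured by Fluidigm TaqMan qRT-PCR, normalized to ACTB, GAPDH, POLR2A; bidirectional fit versus DMSO.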

Read-out in experiment [17]: Peroxisomal acyl-coenzyme A oxidase 1 (ACOX1) gene, ACOX1 (gene 51)
Description: LTEA_HepaRG_ACOX1: Life Technologies and Expression Analysis (LTEA) Assay for Peroxisomal acyl-coenzyme A oxidase 1 (ACOX1) gene using HepaRG (AID 2283467). The following applies: mRNA level, 48 h; actives raise or lower the signal. The method, boiled down:
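HepaRG cells, plated 48 h then switched to serum-free induction medium, were exposed in duplicate for 48 h to 8-point half-log concentrations up to 100 uM in 0.5% DMSO. ACOX1 mRNA was measured by qRT-PCR, normalized to ACTB/GAPDH/POLR2A, and fitted bidirectionally versus DMSO.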

Read-out in experiment [18]: Alkaline Phosphatase, Placental (ALPP) gene, ALPP (gene 250)
Description: LTEA_HepaRG_ALPP: Life Technologies and Expression Analysis (LTEA) Assay for Alkaline Phosphatase, Placental (ALPP) gene using HepaRG (AID 2283468). Particulars: mRNA level, 48 h; actives raise or lower the signal. The method, boiled down:
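Using human liver HepaRG cells, chemicals are tested in duplicate over 48 h at half-log concentrations topping at 100 uM; phenobarbital 1 mM serves as induction control. ALPP mRNA change by qRT-PCR, bidirectional fit against vehicle.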

Read-out in experiment [19]: Cyclin D1 (CCND1), CCND1 (gene 595)
Kind of experiment: LTEA_HepaRG_CCND1: Life Technologies and Expression Analysis (LTEA) Assay for Cyclin D1 (CCND1) using HepaRG (AID 2283451). The following applies: mRNA level, 48 h; actives raise or lower the signal. The gist of the method:
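Expression change is measured by qRT-PCR in HepaRG cells after 48 h treatment across eight concentrations topping at 100 uM, with duplicate wells and DMSO (0.5%) serving as baseline for bidirectional fitting.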

Experiment [20] is described as follows: CEETOX_H295R_TESTO: CeeTox H295R High-throughput Steroidogenesis Assay for Testosterone (TESTO) (AID 2283457).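 Further: cells exposed to chemicals for 48 h before medium collection.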 The following applies: actives raise or lower the signal. The gist of the method:
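Steroidogenesis in H295R cells following OECD 456 with minor changes; 48 h exposure. Medium testosterone by HPLC-MS/MS, DMSO as baseline, with MTT viability run in parallel.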

Activity calls are given as the source filed them. How the source made its calls: active means hit-call score of the fitted dose curve at least 0.9, where 1 is the maximum; inactive means score below 0.9.

Sequence of Broad substrate specificity ATP-binding cassette transporter ABCG2 (Homo sapiens) (Q9UNQ0 whole entry, looked up): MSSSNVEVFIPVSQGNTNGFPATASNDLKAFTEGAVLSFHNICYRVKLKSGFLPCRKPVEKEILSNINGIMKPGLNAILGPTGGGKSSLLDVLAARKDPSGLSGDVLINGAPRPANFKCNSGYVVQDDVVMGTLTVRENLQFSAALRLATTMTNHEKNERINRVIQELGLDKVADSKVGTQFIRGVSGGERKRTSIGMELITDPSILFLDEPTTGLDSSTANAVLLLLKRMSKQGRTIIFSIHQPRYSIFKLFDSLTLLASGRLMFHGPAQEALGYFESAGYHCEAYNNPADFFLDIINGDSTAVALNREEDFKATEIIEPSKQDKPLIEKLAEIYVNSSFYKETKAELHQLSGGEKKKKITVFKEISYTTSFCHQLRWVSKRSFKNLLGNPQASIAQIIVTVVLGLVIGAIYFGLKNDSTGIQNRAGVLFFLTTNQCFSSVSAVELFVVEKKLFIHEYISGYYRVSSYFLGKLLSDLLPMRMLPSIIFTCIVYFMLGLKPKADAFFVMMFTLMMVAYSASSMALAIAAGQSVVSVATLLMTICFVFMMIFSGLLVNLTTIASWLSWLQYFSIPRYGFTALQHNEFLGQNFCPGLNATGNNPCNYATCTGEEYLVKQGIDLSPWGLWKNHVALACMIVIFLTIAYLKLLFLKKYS

For `CC[C@H](C)[C@@H](C(=O)O)n1sc2ccccc2c1=O`, the compound was called inactive in experiment [1], in [2], in [3], in [4], in [6] and in experiment [7]. Moreover, the result in experiment [8], in experiment [9], in experiment [10], in [11], in experiment [12] and in [13] was inactive. The compound was called inactive in experiment [14], in experiment [15], in [16], in [17] and in experiment [18]. Besides, the AC50 in experiment [5] is 50 µM (active).
In the case of `N#C[C@@H]1CC(F)(F)CN1C(=O)CNC1CC2CCC(C1)N2c1ncccn1` (stereo partly specified), the outcome in [1], in [2], in [19], in experiment [3], in experiment [4] and in experiment [6] was inactive. Moreover, the compound was called inactive in [7], in experiment [8], in experiment [9], in [10], in [11] and in experiment [12]. The compound was classed as inactive in [13], in [14], in experiment [15], in [17] and in experiment [18]. In addition, in experiment [5], the AC50 was 72.1 µM (active).
Turning to `c1ccc2c(c1)ccc1ccccc12`, the outcome in experiment [1], in experiment [2], in experiment [3], in [4], in [6] and in [7] was inactive. For the same compound, the outcome in [8], in [9], in experiment [10], in experiment [11], in experiment [13] and in [17] was inactive. Further, in [18], the compound was classed as inactive. In addition, the AC50 is 50 µM (active) in experiment [5], 56.2 µM (active) in [20], 9.92 µM (active) in experiment [14] and 9.4 µM (active) in experiment [15].
On to `COCC(C)OCC(C)O` (stereo unspecified), for which the compound was called inactive in experiment [1], in experiment [2], in [19], in experiment [3], in experiment [4] and in experiment [6]. The compound was called inactive in experiment [7], in experiment [8], in experiment [9], in [10], in [11] and in experiment [13]. The outcome in experiment [14], in experiment [15], in experiment [16], in experiment [17] and in [18] was inactive. Moreover, in experiment [5], the AC50 was 50 µM (active).

Values taken from PubChem BioAssay (EPA / NIEHS).
